# Test results taken from PubChem BioAssay AID1030 (National Center for Advancing Translational Sciences (NCATS), 2008).
# Where “and” joins values, the source holds several entries; their conditions need not be identical. Equal entries are not always repeated. In all, about 220,000 compounds went through this assay and about 16,000 (7.3%) were called active. About 25% were inconclusive and are not listed. Calls come from the whole dose curve; as a rule, active = well fitted inhibition curve with a large enough effect (not every such curve was filed as active); inconclusive = small, poorly fitted or top-dose-only effect, or another doubt; inactive = no such curve, though single readings can be large or run the other way. Shown is part of a subset that was picked to be rich in actives. Entries that show only a call come without a potency.
# Target: Aldehyde dehydrogenase 1A1 (Homo sapiens) (UniProt P00352)
# Test: qHTS Assay for Inhibitors of Aldehyde Dehydrogenase 1 (ALDH1A1)
# Conditions: Purified ALDH1A1, NADH fluorescence, propionaldehyde substrate; series mostly up to 75.3 µM
# Potency is the fitted concentration of half-maximal effect.
# Aldehyde dehydrogenase 1A1 (Homo sapiens), sequence (P00352 whole entry, looked up): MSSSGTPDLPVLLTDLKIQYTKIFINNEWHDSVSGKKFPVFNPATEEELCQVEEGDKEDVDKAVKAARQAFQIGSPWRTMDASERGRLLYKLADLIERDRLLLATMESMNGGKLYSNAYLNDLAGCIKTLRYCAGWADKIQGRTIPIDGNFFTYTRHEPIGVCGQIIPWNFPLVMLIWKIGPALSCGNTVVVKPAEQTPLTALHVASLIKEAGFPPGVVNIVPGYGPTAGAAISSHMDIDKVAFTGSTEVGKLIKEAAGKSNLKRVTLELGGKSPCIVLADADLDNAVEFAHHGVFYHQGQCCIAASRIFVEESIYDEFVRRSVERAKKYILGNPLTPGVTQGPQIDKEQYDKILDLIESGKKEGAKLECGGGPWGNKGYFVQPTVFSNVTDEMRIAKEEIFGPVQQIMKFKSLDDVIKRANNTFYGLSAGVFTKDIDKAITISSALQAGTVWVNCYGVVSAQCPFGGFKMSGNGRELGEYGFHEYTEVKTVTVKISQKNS
row,SMILES,Potency
1,CN(C)CCCN=Cc1c(O)n(Cc2ccco2)c(=O)[nH]c1=O,inactive
2,CN(C)/C=C(\C=[N+](C)C)c1[nH]ncc1[N+](=O)[O-],inactive
3,CC[N+]1(C)CCCC(OC(=O)C(O)(c2ccccc2)c2ccccc2)C1 (stereo not drawn),inactive
4,C[C@@]1([C@@H](NP(=O)(c2ccccc2)c2ccccc2)c2ccccc2)C[C@H]1CCO,inactive
5,CC(=O)c1c(O)c(C)c(O)c(Cc2c(O)c3c(c(C(=O)/C=C/c4ccccc4)c2O)OC(C)(C)C=C3)c1O,17.8 µM (active) and 14.1 µM (active)
6,O=C1NC(=O)C(CCc2ccccn2)(Cc2cccc(Cl)c2Cl)C(=O)N1c1ccc(Br)cc1 (stereo not drawn),inactive
7,O=C1C2CCN(CC2)C1(CO)CO,inactive
8,N#CCCCl,inactive
9,CC[C@H]1CN2CCc3cc(OC)c(OC)cc3[C@@H]2C[C@@H]1C[C@H]1NCCc2cc(OC)c(OC)cc21,inactive
10,CNC(C)[C@@H](O)c1ccccc1 (stereo partly drawn),inactive
11,C/C(=C\C=C/[C@@H](C)C(=O)O)[C@H]1CN[C@H](C(=O)O)[C@@H]1CC(=O)O,inactive
12,CC(=O)Nc1ccccc1C(=O)OCC(=O)c1cccc2ccccc12,inactive
13,CC(=O)c1c(O)c(C)c(O)c(Cc2c(O)c3c(c(C(=O)/C=C\c4ccccc4)c2O)OC(C)(C)C=C3)c1O,22.4 µM (active)
14,Cc1ccc(-c2nn(CCC#N)cc2C(=O)O)cc1C,inactive
15,CCc1cccc2c(C#N)cn(CC(=O)N3CCOCC3)c12,inactive
16,c1ccc2sc(SNC3CCCCC3)nc2c1,0.794 µM (active)
17,COc1ccc(C(=O)CC2C(=O)N(C)C(=O)N(C)C2=O)cc1,17.8 µM (active)
18,O=C1NC(=O)N(c2ccccc2)C(=O)/C1=C/c1ccc([N+](=O)[O-])s1,22.4 µM (active)
19,c1ccc(C2NCc3ccccc3-n3cccc32)cc1 (stereo not drawn),inactive
20,C1CC[C@H]([C@@]23C[C@H](C[C@H]4CCCN[C@H]42)[C@@H]2CCCCN2C3)NC1,inactive
21,COc1ccc(C2=NOC(COC(=O)c3ccc4ccccc4n3)C2)cc1 (stereo not drawn),5.62 µM (active)
22,CN1CCN(C(=O)O[C@@H]2c3nccnc3C(=O)N2c2ccc(Cl)cn2)CC1,inactive
23,NC[C@H](O)c1ccc(O)cc1,inactive
24,CN(C)C1C(=O)C(C(N)=O)=C(O)[C@@]2(O)C(=O)C3=C(O)c4c(O)cccc4[C@@](C)(O)C3C[C@@H]12 (stereo partly drawn),inactive
25,Cc1cccc([C@H](C)c2cnc[nH]2)c1C,inactive
26,CC[N+](CC)(CC)CCCCCCCCCC[N+](CC)(CC)CC,inactive
27,CC(C)(c1ccc(OC[C@@H]2CO2)cc1)c1ccc(OC[C@H]2CO2)cc1,inactive
28,CN(C)C(=O)Oc1cc(=O)n2c3c(cccc13)CCC2,inactive
